From PubChem BioAssay (Tox21)
Inconclusive results are not listed. Calls of active or inactive are those of the source. Unless noted, calls follow the shape of the dose curve; as a rule, active = well fitted curve in the direction sought with a large enough effect in the repeat runs; inconclusive = weak or mixed curves; inactive = no such curve, though single readings can be large; an effect the other way counts as inactive or inconclusive.

What was measured:
[1] = target: Aryl hydrocarbon receptor (Homo sapiens) (UniProt P35869); assay: qHTS assay to identify small molecule that activate the aryl hydrocarbon receptor (AhR) signaling pathway (AID 743085);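 also: HG2L7.5c1 human HepG2 liver cells with stably integrated DRE-driven firefly reporter; series mostly up to about 70 µM; nearly all actives have a fitted effect of over 15% in size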
How it was run: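 Reporter assay in engineered HepG2 line HG2L7.5c1, whose plasmid carries twenty dioxin responsive elements upstream of firefly luciferase. Treatment lasted 24 h at 37C; ONE-Glo luminescence gauged induction.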

[2] = qHTS assay to identify small molecule that activate the aryl hydrocarbon receptor (AhR) signaling pathway - cell viability counter screen (AID 743086);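 also: HepG2 liver cells carrying the AhR DRE luciferase reporter; series mostly up to about 70 µM; nearly all actives have a fitted effect of over 45% in size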
How it was run: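 HepG2-AhR-luc (HG2L7.5c1) cells, 4000/well, treated 24 h at 37 C with compound; viability measured as CellTiter-Fluor fluorescence after 30 min in the same wells as the luciferase read.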

[3] = target: Peroxisome proliferator-activated receptor gamma (Homo sapiens) (UniProt P37231); assay: qHTS assay to identify small molecule agonists of the peroxisome proliferator-activated receptor gamma (PPARg) signaling pathway (AID 743094; active = well fitted activation curve with a large enough effect in the signal ratio in the repeat runs, not every such curve was filed as active; the % refers to the signal ratio)
How it was run: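 Reporter activation was scored by fluorescence of cleaved LiveBLAzer B/G substrate (1 h, room temperature) in PPARg-bla HEK293H cells previously treated 17 h at 37C with DMSO-dissolved compounds.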

[4] = target: Peroxisome proliferator-activated receptor gamma (Homo sapiens) (UniProt P37231); assay: qHTS assay to identify small molecule antagonists of the peroxisome proliferator-activated receptor gamma (PPARg) signaling pathway (AID 743191; calls by dose curve; also: series mostly up to about 63 µM; nearly all actives have a fitted effect of over 30% in size)
How it was run: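 GeneBLAzer PPARg UAS-bla HEK293H cells, 5 h post-plating, exposed to compounds 17 h at 37C. LiveBLAzer B/G FRET substrate added for 1 h at room temperature; beta-lactamase reporter read by fluorescence intensity.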

[5] = qHTS assay to identify small molecule antagonists of the peroxisome proliferator-activated receptor gamma (PPARg) signaling pathway - cell viability counter screen (AID 743194); also: nearly all actives have a fitted effect of over 55% in size
How it was run: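 Cytotoxicity counter screen in PPARg-bla HEK293H cells, same wells as reporter assay. Compounds plus 50 nM rosiglitazone (final) for 17 h at 37 C, then viability read by CellTiter-Glo luminescence.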

[6] = qHTS assay for small molecule agonists of the antioxidant response element (ARE) signaling pathway (AID 743202; active = well fitted activation curve with a large enough effect in the signal ratio in the repeat runs, not every such curve was filed as active; the % refers to the signal ratio)
How it was run: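 HepG2 ARE-bla reporter line, 2,000 cells/well; 5 h preincubation 37 C/5% CO2; compound (DMSO) 16 h 37 C; B/G FRET substrate 2 h RT; fluorescence intensity.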

[7] = qHTS assay for small molecule agonists of the antioxidant response element (ARE) signaling pathway - cell viability counter screen (AID 743203; calls by dose curve; also: nearly all actives have a fitted effect of over 55% in size)
How it was run: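 Viability counter screen: stably transfected ARE-bla HepG2 line, 16 hrs compound exposure at 37C/5% CO2, ATP-based CellTiter-Glo luminescence measured in the reporter wells.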

[8] = qHTS assay for small molecule activators of the heat shock response signaling pathway - cell viability counter screen (AID 743209); also: nearly all actives have a fitted effect of over 50% in size
How it was run: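 Viability of HSE-bla HeLa cells is measured with CellTiter-Glo in the wells already used for the reporter read. Compound exposure lasts 5 h at 37 C, and luminescence is read after 30 min at room temperature.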

[9] = qHTS assay for small molecule activators of the heat shock response signaling pathway (AID 743210; active = well fitted activation curve with a large enough effect in the signal ratio in the repeat runs, with a control signal flat, not every such curve was filed as active; the % refers to the signal ratio;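 also: HeLa cells with beta-lactamase reporter driven by heat shock elements; series mostly up to about 63 µM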)
How it was run: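 Beta-lactamase reporter read-out: FRET substrate fluorescence after 2.5 h at RT, following 5 h compound treatment at 37 C of HeLa cells carrying HSE-driven bla reporter; quantitative HTS format.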

[10] = qHTS assay to identify small molecule agonists of the peroxisome proliferator-activated receptor delta (PPARd) signaling pathway - cell viability counter screen (AID 743211); also: nearly all actives have a fitted effect of over 55% in size
How it was run: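 Multiplexed format: after the 2 h room-temperature LiveBLAzer B/G FRET step, CellTiter-Glo was added to the same wells. Luminescence after 30 min gave cell viability; compound exposure was 17 h at 37C.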

[11] = target: Peroxisome proliferator-activated receptor delta (Homo sapiens) (UniProt Q03181); assay: qHTS assay to identify small molecule agonists of the peroxisome proliferator-activated receptor delta (PPARd) signaling pathway (AID 743212; calls by dose curve)
How it was run: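 Read-out: beta-lactamase FRET fluorescence after 2 h room-temperature incubation with LiveBLAzer B/G substrate. Cells were HEK293H carrying a UAS-bla reporter for PPARd, treated at 37 C with DMSO-dissolved compounds.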

[12] = target: Peroxisome proliferator-activated receptor delta (Homo sapiens) (UniProt Q03181); assay: qHTS assay to identify small molecule antagonists of the peroxisome proliferator-activated receptor delta (PPARd) signaling pathway (AID 743215; active = well fitted inhibition curve with a large enough effect in the signal ratio in the repeat runs, not every such curve was filed as active; the % refers to the signal ratio;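 also: cells stimulated with agonist L165041 at 300 nM final during compound exposure; series mostly up to about 62 µM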)
How it was run: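 Plated HEK293H PPARd-bla cells rested 5 h at 37 C and 5% CO2. Compound, then agonist L165041 at 300 nM final, was added; 17 h at 37 C followed. Substrate loading, 2 h room temperature, fluorescence measured.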

[13] = qHTS assay to identify small molecule agonists of the farnesoid-X-receptor (FXR) signaling pathway - cell viability counter screen (AID 743218); also: nearly all actives have a fitted effect of over 45% in size
How it was run: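 Viability of FXR-bla HEK 293T cells is measured by ATP-based CellTiter-Glo luminescence following 16 h compound treatment at 37 C and a prior 2 h room-temperature beta-lactamase substrate step.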

[14] = qHTS assay to identify small molecule antagonists of the farnesoid-X-receptor (FXR) signaling pathway - cell viability counter screen (AID 743221; active = well fitted cell-killing curve with a large enough effect in the repeat runs, not every such curve was filed as active; also: nearly all actives have a fitted effect of over 50% in size)
How it was run: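 CellTiter-Glo, 30 min RT, luminescence; same wells as the LiveBLAzer FRET read. Cells: FXR-UAS-bla HEK 293T. Treatment: compound with chenodeoxycholic acid 50 uM final, 16 h at 37 C.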

[15] = qHTS assay to identify small molecule agonists of the vitamin D receptor (VDR) signaling pathway - cell viability counter screen (AID 743224); also: series mostly up to about 63 µM; nearly all actives have a fitted effect of over 50% in size
How it was run: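 Compounds were pin-transferred onto VDR-bla cells plated 4 h earlier; following 16 h incubation at 37C, cell viability was quantified by CellTiter-Glo luminescence after 30 min at room temperature.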

[16] = qHTS assay to identify small molecule antagonists of the peroxisome proliferator-activated receptor delta (PPARd) signaling pathway - cell viability counter screen (AID 743213); also: nearly all actives have a fitted effect of over 50% in size
How it was run: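 Same-well viability: cells pre-incubated 5 h, dosed with compound plus 300 nM L165041, kept 17 h at 37 C, FRET substrate 2 h RT, then CellTiter-Glo 30 min RT and luminescence.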

[17] = target: Bile acid receptor (Homo sapiens) (UniProt Q96RI1); assay: qHTS assay to identify small molecule antagonists of the farnesoid-X-receptor (FXR) signaling pathway (AID 743217; active = well fitted inhibition curve with a large enough effect in the signal ratio in the repeat runs, not every such curve was filed as active; the % refers to the signal ratio)
How it was run: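 Screen of the Tox21 10K library in quantitative HTS format using FXR-UAS-bla HEK 293T reporter cells. Agonist chenodeoxycholic acid, 50 uM final, added with compounds; 16 h incubation at 37 °C; beta-lactamase FRET fluorescence measured.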

[18] = target: Bile acid receptor (Homo sapiens) (UniProt Q96RI1); assay: qHTS assay to identify small molecule agonists of the farnesoid-X-receptor (FXR) signaling pathway (AID 743220; active = well fitted activation curve with a large enough effect in the signal ratio in the repeat runs, not every such curve was filed as active; the % refers to the signal ratio)
How it was run: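 FXR-UAS-bla HEK 293T cells carrying a UAS-driven beta-lactamase reporter were plated for 5 h at 37C/5% CO2, then exposed to DMSO-dissolved Tox21 10K compounds for 16 h at 37C. A LiveBLAzer B/G FRET substrate was loaded for 2 h at room temperature before fluorescence reading.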

[19] = target: Vitamin D3 receptor (Homo sapiens) (UniProt P11473); assay: qHTS assay to identify small molecule antagonists of the vitamin D receptor (VDR) signaling pathway (AID 743223; active = well fitted inhibition curve with a large enough effect in the signal ratio in the repeat runs, not every such curve was filed as active; the % refers to the signal ratio)
How it was run: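 After VDR-bla cells are plated and left 4 h at 37C, DMSO-dissolved compounds and 3 nM (final) calcitriol agonist are added. Incubation continues 16 h at 37C; FRET beta-lactamase substrate then develops 2 h at room temperature.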

[20] = target: Vitamin D3 receptor (Homo sapiens) (UniProt P11473); assay: qHTS assay to identify small molecule agonists of the vitamin D receptor (VDR) signaling pathway (AID 743222; calls by dose curve)
How it was run: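 Fluorescence from cleaved LiveBLAzer B/G FRET substrate served as readout. VDR-bla cells had been treated 16 h at 37C with test compounds in DMSO, following a 4 h settling period, and substrate was loaded for 2 h at RT.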

Measured: Potency

Sequence of Peroxisome proliferator-activated receptor gamma (Homo sapiens) (P37231 whole entry, looked up): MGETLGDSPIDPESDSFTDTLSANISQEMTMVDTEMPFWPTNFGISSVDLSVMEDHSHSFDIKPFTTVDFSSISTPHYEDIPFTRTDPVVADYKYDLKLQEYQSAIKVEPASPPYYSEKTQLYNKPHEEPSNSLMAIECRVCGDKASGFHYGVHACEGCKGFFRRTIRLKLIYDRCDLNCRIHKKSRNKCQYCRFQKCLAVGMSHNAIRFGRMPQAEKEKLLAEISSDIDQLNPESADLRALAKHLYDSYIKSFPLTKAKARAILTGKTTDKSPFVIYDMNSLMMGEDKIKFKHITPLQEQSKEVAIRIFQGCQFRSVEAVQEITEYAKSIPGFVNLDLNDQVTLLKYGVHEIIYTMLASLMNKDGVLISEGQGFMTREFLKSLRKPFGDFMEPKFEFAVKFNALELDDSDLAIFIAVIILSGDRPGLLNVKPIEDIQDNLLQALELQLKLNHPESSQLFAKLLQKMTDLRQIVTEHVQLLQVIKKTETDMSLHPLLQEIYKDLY
Sequence of Peroxisome proliferator-activated receptor delta (Homo sapiens) (Q03181 whole entry, looked up): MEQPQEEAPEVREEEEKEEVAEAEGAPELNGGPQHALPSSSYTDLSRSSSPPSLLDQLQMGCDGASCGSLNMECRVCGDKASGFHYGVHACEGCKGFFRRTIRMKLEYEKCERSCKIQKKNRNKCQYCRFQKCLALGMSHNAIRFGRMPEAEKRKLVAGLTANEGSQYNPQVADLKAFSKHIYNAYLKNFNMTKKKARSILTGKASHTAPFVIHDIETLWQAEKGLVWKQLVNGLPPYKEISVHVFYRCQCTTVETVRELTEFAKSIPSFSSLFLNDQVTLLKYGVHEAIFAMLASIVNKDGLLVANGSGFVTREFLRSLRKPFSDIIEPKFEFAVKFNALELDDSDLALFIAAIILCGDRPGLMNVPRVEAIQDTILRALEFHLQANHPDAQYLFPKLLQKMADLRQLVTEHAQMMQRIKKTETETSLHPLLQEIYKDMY
Sequence of Bile acid receptor (Homo sapiens) (Q96RI1 whole entry, looked up): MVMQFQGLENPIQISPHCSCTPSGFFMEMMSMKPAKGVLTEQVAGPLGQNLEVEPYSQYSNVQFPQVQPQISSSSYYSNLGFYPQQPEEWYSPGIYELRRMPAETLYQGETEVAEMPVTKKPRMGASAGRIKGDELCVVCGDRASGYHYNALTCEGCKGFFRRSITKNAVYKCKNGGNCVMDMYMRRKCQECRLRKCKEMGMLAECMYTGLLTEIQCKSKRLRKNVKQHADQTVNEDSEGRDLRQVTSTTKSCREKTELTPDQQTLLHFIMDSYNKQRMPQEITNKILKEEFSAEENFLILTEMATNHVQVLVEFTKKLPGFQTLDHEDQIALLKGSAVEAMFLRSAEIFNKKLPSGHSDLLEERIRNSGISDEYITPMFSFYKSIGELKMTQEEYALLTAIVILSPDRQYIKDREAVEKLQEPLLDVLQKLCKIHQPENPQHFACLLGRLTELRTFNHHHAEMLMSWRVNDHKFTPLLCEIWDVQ
Sequence of Aryl hydrocarbon receptor (Homo sapiens) (P35869 whole entry, looked up): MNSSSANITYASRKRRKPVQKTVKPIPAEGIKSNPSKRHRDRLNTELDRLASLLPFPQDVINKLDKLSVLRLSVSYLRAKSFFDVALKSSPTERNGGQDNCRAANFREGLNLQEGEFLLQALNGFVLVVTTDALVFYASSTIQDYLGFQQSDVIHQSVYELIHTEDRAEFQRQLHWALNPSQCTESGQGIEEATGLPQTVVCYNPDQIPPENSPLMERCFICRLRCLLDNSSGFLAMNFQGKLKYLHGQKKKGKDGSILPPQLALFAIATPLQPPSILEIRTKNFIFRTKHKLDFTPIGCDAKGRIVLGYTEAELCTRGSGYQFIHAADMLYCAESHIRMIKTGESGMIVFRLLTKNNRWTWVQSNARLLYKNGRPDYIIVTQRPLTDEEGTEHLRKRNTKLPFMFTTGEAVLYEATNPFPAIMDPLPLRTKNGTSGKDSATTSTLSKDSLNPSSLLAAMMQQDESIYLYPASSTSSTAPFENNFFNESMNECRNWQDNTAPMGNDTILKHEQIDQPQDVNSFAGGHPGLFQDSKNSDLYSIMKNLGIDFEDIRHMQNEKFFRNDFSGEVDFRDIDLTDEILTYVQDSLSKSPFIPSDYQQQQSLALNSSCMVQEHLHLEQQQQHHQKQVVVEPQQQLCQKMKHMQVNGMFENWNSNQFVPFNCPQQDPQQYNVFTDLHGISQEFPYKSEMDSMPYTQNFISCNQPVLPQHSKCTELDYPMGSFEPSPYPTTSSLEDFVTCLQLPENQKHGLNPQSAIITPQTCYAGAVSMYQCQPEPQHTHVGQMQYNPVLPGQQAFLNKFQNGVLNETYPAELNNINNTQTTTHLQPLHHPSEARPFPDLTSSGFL
Sequence of Vitamin D3 receptor (Homo sapiens) (P11473 whole entry, looked up): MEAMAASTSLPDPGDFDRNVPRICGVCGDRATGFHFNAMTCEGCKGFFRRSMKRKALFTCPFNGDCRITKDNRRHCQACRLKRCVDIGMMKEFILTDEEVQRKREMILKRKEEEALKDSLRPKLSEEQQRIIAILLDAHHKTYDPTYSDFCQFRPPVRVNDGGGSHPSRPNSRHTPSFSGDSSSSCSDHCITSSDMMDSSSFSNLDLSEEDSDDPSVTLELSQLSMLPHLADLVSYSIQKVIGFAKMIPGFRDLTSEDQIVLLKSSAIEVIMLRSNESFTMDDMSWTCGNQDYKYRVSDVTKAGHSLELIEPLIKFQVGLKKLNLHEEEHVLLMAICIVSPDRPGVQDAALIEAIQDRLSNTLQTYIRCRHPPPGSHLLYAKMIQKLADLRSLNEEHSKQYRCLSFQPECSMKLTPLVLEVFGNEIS

CC(C)(N)C#N
inactive: [1] | [2] | [3] | [4] | [5] | [6] | [7] | [8] | [9] | [10] | [11] | [12] | [13] | [14] | [15]

NCCCC[C@H](N[C@@H](CCc1ccccc1)C(=O)O)C(=O)N1CCC[C@H]1C(=O)O
inactive: [1] | [2] | [3] | [4] | [5] | [6] | [7] | [8] | [10] | [16] | [17] | [13] | [14]

CCCCOCCOC(=O)CCCCCCCCC(=O)OCCOCCCC
inactive: [1] | [2] | [3] | [4] | [5] | [6] | [7] | [8] | [9] | [10] | [11] | [12] | [13] | [14] | [15]

CCC(C)(CCCC(C)C)OC(C)=O (stereo not drawn)
inactive: [1] | [2] | [3] | [4] | [5] | [6] | [7] | [8] | [10] | [11] | [12] | [17] | [18] | [14] | [19] | [15]

COc1cc(C(=O)OC(COCCC(C)C)CN2CCOCC2)cc(OC)c1OC (stereo not drawn)
inactive: [1] | [2] | [3] | [4] | [5] | [6] | [7] | [8] | [9] | [10] | [11] | [12] | [17] | [14] | [20] | [19] | [15]

CC(N)C12CC3CC(CC(C3)C1)C2 (stereo not drawn)
inactive: [1] | [2] | [3] | [4] | [5] | [6] | [7] | [8] | [9] | [10] | [11] | [16] | [12] | [17] | [13] | [18] | [14] | [20] | [15]

CC(=O)c1ccccc1[N+](=O)[O-]
inactive: [1] | [2] | [3] | [4] | [5] | [6] | [7] | [8] | [9] | [10] | [11] | [16] | [12] | [13] | [14] | [20] | [19] | [15]

c1ccc(Cc2ccccc2)cc1
inactive: [1] | [2] | [3] | [4] | [5] | [6] | [7] | [8] | [9] | [10] | [16] | [17] | [13] | [18] | [14]
